The full ranking holds about 25,000 sequences; the median of “ln(normalized median fluorescence intensity)” is about 9.7, and the highest 2% start at about 11. For the sample, the highest values were picked, then their nearest neighbours and some sequences at random.

This test relates to PfAP2-HC AP2 domain (GST-tagged). Description: gcPBM binding intensity (ln(normalized median fluorescence intensity)); higher = stronger DNA binding. The procedure, abridged:
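Binding intensity is defined as the maximum Masliner-normalised natural-log median intensity across replicate spots for either probe orientation. It was measured on an Agilent 4 × 180k array of primer-extended double-stranded 36-bp intergenic genomic probes and negative controls, to which GST-tagged P. falciparum DNA-binding domains made in E. coli were applied for 1 h in 1× PBS with 1% milk, 0.2 mg/ml BSA, 0.5% salmon testes DNA and 0.03% Triton X-100. Detection was by Alexa488 anti-GST antibody and scanning at 488 nm.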
As for “TATTTATATTTATATACACACATACATATTTATATT [CACACA_site6535]”, the “gcPBM binding intensity (ln)” value turned out to be 9.93. In the case of “ATGAACATATCAATTCTCAAAATAGGATGAGAGCAT [CACACA_negctrl_site230]”, the “gcPBM binding intensity (ln)” value stood at 9.6. In the case of “AAAAAAAAATTAAAAACACACATATAAATAAATATA [CACACA_site6845]”, the “gcPBM binding intensity (ln)” value is 9.8.

“AAAAAACACGGACACACACACATATACATACATACA [CACACA_site5470]”: the “gcPBM binding intensity (ln)” value amounted to 10.6. Consider “CATATAAATAGACACACACACACATATAAATAAATA [CACACA_site7156]”, for which the “gcPBM binding intensity (ln)” value stood at 11.1. For the sequence “AGGAAAAAAGAAAAAACACACATAAATATATATATA [CACACA_site3085]”, the “gcPBM binding intensity (ln)” value was determined as 9.74. In the case of “TATATACATATATACACACACATATATATATATATA [CACACA_site2805]”, the “gcPBM binding intensity (ln)” value came out at 10.1.

For the sequence “TCTCATAGTAGACACACACACACACGCACATATATA [CACACA_site6916]”, the “gcPBM binding intensity (ln)” value was found to be 11.3. For the sequence “TAAACACCCATACATACACACATACATACACCCATA [CACACA_site5125]”, the “gcPBM binding intensity (ln)” value was found to be 10. The value for “ATAAACATATCAATATGTACATATTTTTGTTTGTAT [XGTACX_site7018]” was 9.77; that for “AGTATACGCAAACACACACACACAAAAAAAAAAAAA [CACACA_site426]” was 11.2; that for “TATTAAATTATATAGACACACATTATATATATATAT [CACACA_site4345]” was 9.78. Turning to “TTGGCATACAGACACACACACACACCCCCACATATA [CACACA_site590]”, the “gcPBM binding intensity (ln)” value was determined as 10.9. The value for “AATATATATATATATACACACACACCGATATATATA [CACACA_site8158]” was 11.2; that for “ATTATATATATTTATGCACACAAAATATATTATATA [CACACA_site9244]” was 9.64.

For the sequence “TTTTTTTTGTGTTCAAGTACAAAATTTTAAAGGTCA [XGTACX_site4011]”, the “gcPBM binding intensity (ln)” value amounted to 9.26. On to “TATTAATTATTATGACATACATATCAGTTATTAAAA [CACACA_negctrl_site600]”, for which the “gcPBM binding intensity (ln)” value is 9.35. The value for “GAAAAACAAATATATTAACACACAAACATATAAACA [CACACA_site9315]” was 10.2. The value for “TAAAATTTTTTTGTTTGTACATATATATATATAATA [XGTACX_site5609]” was 9.53. The value for “AAAAATTATGGACACACACACATATATATATATATT [CACACA_site4717]” was 10.3; that for “ATATTTGTATAAATTGCACACTTTATTTTTTTTAAG [CACACA_site1558]” was 9.61. With “TTAATAACAAAATAAACACACATATATAAATACACA [CACACA_site6849]”, the “gcPBM binding intensity (ln)” value amounted to 10.5. Regarding “ACCTATTTCAAACACACACACACACTAGCAAACATA [CACACA_site4695]”, the “gcPBM binding intensity (ln)” value is 10.9. Consider “ATGGTACATACATACACACACACAAAAAAAAAAAAA [CACACA_site1578]”, for which the “gcPBM binding intensity (ln)” value is 11.3. Turning to “TACACGCAGAAACACACACACACACCCATATATATA [CACACA_site637]”, the “gcPBM binding intensity (ln)” value amounted to 11.4. The value for “ATATCTTATGTTATCACACACACACGCACAAAACAG [CACACA_site6800]” was 10.3; that for “CTCCTTTCAAAAAAATGTACATGTTTACATTTCAAG [XGTACX_site7342]” was 9.55. The value for “CAAAATATATATACCACACACACATACCTCTATTTG [CACACA_site1853]” was 10.4; that for “GAATATGTTAACATTTGTACATAAAATTTTTTACAA [XGTACX_site2444]” was 9.49; that for “AAAAAAAAAAAATATACACACACACCGACACATAAA [CACACA_site9270]” was 10.9. As to “ATCAAAAGAAAACACACACACATACATATATATATA [CACACA_site3795]”, the “gcPBM binding intensity (ln)” value turned out to be 11.1. The value for “TCATTTTACAGATGTGCATGTGAATCAATCTATTTA [TGCATGCA_site787]” was 9.56; that for “CAATATATTTGATTTACACACTTACAATGTATTTAA [CACACA_site5632]” was 9.79.

Regarding “AAAATACACGCATACACACACACACGCGCACATATA [CACACA_site6448]”, the “gcPBM binding intensity (ln)” value came to 10.6. Turning to “AAGTTAGTATTCTGCTGTACTTCTATATATAAGTGT [XGTACX_site7678]”, the “gcPBM binding intensity (ln)” value is 9.61. As for “ATATATTGATATATGTGTACATAGCTTATTTCATTT [XGTACX_site1800]”, the “gcPBM binding intensity (ln)” value turned out to be 9.74. The value for “TATATAAATAGACACACACACATATAAATATAAATA [CACACA_site6503]” was 10.4; that for TTTTTTTTTTTTGTAGTGCAAATTAAAAATATATGT was 9.39; that for “GATATATATTAATATACACACACACCGATATATATA [CACACA_site8462]” was 10.2.

For the sequence “ATTTTTTTGTTATTGTTGAAAAGATGGTTCTTTTTT [CACACA_negctrl_site1346]”, the “gcPBM binding intensity (ln)” value was 9.52. With “AATATAATGCAATATACACACATATATTTCTCTTTT [CACACA_site7276]”, the “gcPBM binding intensity (ln)” value turned out to be 9.94. With “TATAAATATACACCCACACACATATATAAATAAATA [CACACA_site7717]”, the “gcPBM binding intensity (ln)” value came to 10.8. The value for “ATAGCATATATTTTTTGTACATATGTTATATATATA [XGTACX_site2184]” was 9.66. The value for “AAGTTCAAAATAAATGGTACAGAAGTATATATATCA [XGTACX_site174]” was 9.75. The value for “AATATATAAATATATACACACAAAAACATATATATA [CACACA_site1318]” was 9.99; that for “ATTATACACCCGCGCACACACAACAAAAAAAAAAAA [CACACA_site5871]” was 11.1. “AATAAATATATATTCACACACAAACATATATATATA [CACACA_site4023]”: the “gcPBM binding intensity (ln)” value amounted to 10.

In the case of “AATTAAACTCACACCACACACAAAAAAAAAAAAAAA [CACACA_site693]”, the “gcPBM binding intensity (ln)” value came out at 10.3. “TTGGATTTTCCATAATGTACACATAAAAGTGTTACA [XGTACX_site4544]”: the “gcPBM binding intensity (ln)” value was 9.4. For “ATATAAGAAAAGCACACACACACAAAAAAAAAAAAA [CACACA_site2827]”, the “gcPBM binding intensity (ln)” value came out at 11.1. On to “TTATATATAGATCACACACACACACCGGTTTTAAAA [CACACA_site4220]”, for which the “gcPBM binding intensity (ln)” value is 11.2. The value for “ATATATATATATGTCTGTACATAAAAAATAATAAAT [XGTACX_site3122]” was 9.68. For the sequence “CACACCCACCAACACACACACAAAAAAAAAAAGAAA [CACACA_site500]”, the “gcPBM binding intensity (ln)” value came out at 10.4. With “CGAAGGTTTGGCCATGCATGTTATAAGAATATATGT [TGCATGCA_site441]”, the “gcPBM binding intensity (ln)” value amounted to 9.51. In the case of “ACACGCACATATATATAAATATATATATATATAAAT [CACACA_negctrl_site1781]”, the “gcPBM binding intensity (ln)” value turned out to be 10.1. Turning to “TTTGTAAGTCTTTGTTGTACTCAATAGAATGAAGAA [XGTACX_site8930]”, the “gcPBM binding intensity (ln)” value was determined as 9.45.

Values taken from the supplement of paper PMC11417369.
